From PubChem BioAssay (NCI) come the findings set out here.

Compounds without any hit were thinned out: in the full panel of roughly 83,000, 20% have a hit.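 The test compound was applied at a single concentration to cells in 96-well plates for 48 hours, and percent growth was recorded.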 Values without a mark were called inactive. Activity calls are given as the source filed them. The calls were made as follows: active = growth percent below 10; inactive = the rest.

Among the test systems are HCT-15 colon; HT29 colon; SNB-75 CNS; SNB-19 CNS; U251 CNS; PC-3 prostate; SK-MEL-5 melanoma; UACC-62 melanoma; LOX IMVI melanoma; SK-MEL-28 melanoma; SK-MEL-2 melanoma; EKVX NSCLC; SN12C renal; UO-31 renal; TK-10 renal; ACHN renal; CAKI-1 renal; A498 renal; CCRF-CEM leukemia; MOLT-4 leukemia.
Test in all cases: NCI-60 one-dose screen, 48 h (100 = growth as untreated, 0 = no growth, -100 = all killed)
Holding throughout (settings): 10 µM unless noted

Regarding `CCOC(=O)c1cc2c(n1Cc1cc(OC)cc(OC)c1Br)-c1nc(NC(C)=O)sc1CCC2`, the growth in the experiment with HCT-15 colon is 83%; with HT29 colon it was 63.3%; with SNB-75 CNS it was 65.7%; in the experiment with SNB-19 CNS, 83.9%; in the experiment with U251 CNS, 63.3%; in the experiment with PC-3 prostate, 22.1%. For the same compound, the growth in the experiment with SK-MEL-5 melanoma was 82.1%; in the experiment with UACC-62 melanoma, 67.3%; in the experiment with LOX IMVI melanoma, 80.3%; with SK-MEL-28 melanoma, 98.6%; in the experiment on SK-MEL-2 melanoma, 82.6%; in the experiment on EKVX NSCLC, 58.6%. Moreover, the growth in the experiment on SN12C renal was 77.5%; in the experiment on UO-31 renal, 51.8%; in the experiment on TK-10 renal it was 94.4%; in the experiment on ACHN renal, 91.2%; in the experiment with CAKI-1 renal, 67.3%; in the experiment with A498 renal it was 55.8%. Moreover, the growth is 56.3% in the experiment with CCRF-CEM leukemia and 46.7% with MOLT-4 leukemia.
For `COC(=O)/C=C1/SC(=Nc2ccc([N+](=O)[O-])cc2)N(CCc2c[nH]c3ccccc23)C1=O`, the growth with HCT-15 colon was 29.9%; with HT29 colon, 51.8%; with SNB-75 CNS, 84.3%; in the experiment on SNB-19 CNS, 69.2%; with U251 CNS, 46.9%; in the experiment on PC-3 prostate it was 63.4%. For the same compound, the growth with SK-MEL-5 melanoma was 84.9%; in the experiment with UACC-62 melanoma, 51%; in the experiment with LOX IMVI melanoma, -9.3% (active); in the experiment with SK-MEL-28 melanoma, 76.8%; in the experiment on SK-MEL-2 melanoma it was 68.1%; in the experiment with EKVX NSCLC, 87.2%. For the same compound, the growth was 58.8% in the experiment on SN12C renal; 48.8% with UO-31 renal; 103% with TK-10 renal; 64.6% with ACHN renal; 73.1% with CAKI-1 renal; 78.2% in the experiment on A498 renal. Also, the values for the growth in the experiment on CCRF-CEM leukemia and in the experiment on MOLT-4 leukemia were 8.51% (active) and -2.1% (active), respectively.
Turning to `C=C(C)[C@@H]1CC[C@]2(C(=O)O)CC[C@]3(C)[C@H](CC[C@@H]4[C@@]5(C)CCC(N)C(C)(C)[C@@H]5CC[C@]43C)[C@@H]12` (stereo not given in full), the growth is 29.4% with HCT-15 colon; -13.6% (active) with HT29 colon; 95.8% in the experiment on SNB-75 CNS; 28.1% with SNB-19 CNS; 5.5% (active) in the experiment with U251 CNS; 66.5% in the experiment with PC-3 prostate. The growth with SK-MEL-5 melanoma is 61%; with UACC-62 melanoma it was -51.7% (active); with LOX IMVI melanoma it was -51.1% (active); in the experiment with SK-MEL-28 melanoma, -70.2% (active); with SK-MEL-2 melanoma it was 93%; in the experiment on EKVX NSCLC, 67.6%. For the same compound, the growth in the experiment with SN12C renal is -7.83% (active); in the experiment with UO-31 renal, 63.4%; in the experiment with TK-10 renal, 47.8%; in the experiment on ACHN renal, 8.7% (active); with CAKI-1 renal, 48.6%; in the experiment with A498 renal, 78.1%. Besides, the growth in the experiment on CCRF-CEM leukemia was -8.42% (active); with MOLT-4 leukemia, 25.7%.
As for `CN1Cn2c(ccc2C(F)(F)F)C(=O)CS1(=O)=O`, the growth in the experiment on HCT-15 colon is 105%; in the experiment with HT29 colon it was 105%; in the experiment on SNB-75 CNS, 79.1%; with SNB-19 CNS, 105%; in the experiment on U251 CNS, 101%; in the experiment with PC-3 prostate, 105%. In addition, the growth in the experiment with SK-MEL-5 melanoma is 103%; in the experiment on UACC-62 melanoma it was 99.4%; in the experiment with LOX IMVI melanoma, 99.2%; in the experiment on SK-MEL-28 melanoma it was 105%; in the experiment with SK-MEL-2 melanoma it was 105%; in the experiment with EKVX NSCLC, 99.2%. Besides, the growth is 104% in the experiment with SN12C renal; 82.9% in the experiment with UO-31 renal; 103% in the experiment on TK-10 renal; 99.4% with ACHN renal; 94.1% in the experiment on CAKI-1 renal; 96.1% with A498 renal. Besides, the growth in the experiment with CCRF-CEM leukemia was 105%; with MOLT-4 leukemia it was 101%.
`COC1=CC(c2ccc[nH]2)=N/C1=C\c1[nH]c(C)c(C(=O)Oc2ccccc2)c1C`: the growth is -35.1% (active) in the experiment with HCT-15 colon; -15.7% (active) in the experiment with HT29 colon; -16.6% (active) in the experiment with SNB-75 CNS; 20.9% in the experiment on SNB-19 CNS; -16.5% (active) with U251 CNS; 17.6% in the experiment on PC-3 prostate. Moreover, the growth was -99.9% (active) in the experiment with SK-MEL-5 melanoma; -62.8% (active) in the experiment on UACC-62 melanoma; -86.1% (active) with LOX IMVI melanoma; -77.9% (active) in the experiment with SK-MEL-28 melanoma; -68.6% (active) in the experiment on SK-MEL-2 melanoma; -19.9% (active) in the experiment with EKVX NSCLC. The growth was 0.383% (active) in the experiment with SN12C renal; -87.2% (active) in the experiment on UO-31 renal; -6.73% (active) in the experiment on TK-10 renal; -90.3% (active) in the experiment on ACHN renal; -23.8% (active) in the experiment with CAKI-1 renal; -46.7% (active) in the experiment with A498 renal. Moreover, the growth was 18.6% with CCRF-CEM leukemia and 3.87% (active) in the experiment with MOLT-4 leukemia.
Consider `CCCCCCCCN(CCCCCCCC)CC(O)c1cc(Cl)ccc1OC` (stereo not given), for which the growth in the experiment with HCT-15 colon was 61.8%; with HT29 colon it was 38.7%; with SNB-75 CNS, 76.5%; in the experiment on SNB-19 CNS, 91.2%; with U251 CNS, 78.6%; in the experiment with PC-3 prostate, 71.9%. Also, the growth with SK-MEL-5 melanoma is 56%; in the experiment with UACC-62 melanoma, 64.6%; in the experiment on LOX IMVI melanoma, 13.1%; in the experiment on SK-MEL-28 melanoma, 80.5%; in the experiment with SK-MEL-2 melanoma it was 80.1%; with EKVX NSCLC, 59.9%. Besides, the growth was 75.4% with SN12C renal; 52.3% in the experiment on UO-31 renal; 96.4% with TK-10 renal; 71.5% in the experiment on ACHN renal; 62.3% with CAKI-1 renal; 54.8% in the experiment on A498 renal. In addition, the growth in the experiment with CCRF-CEM leukemia is 92.8%; in the experiment on MOLT-4 leukemia it was 79.3%.
